A selection: hits, their analogues and other compounds. The true share with any hit is near 3.2%.
CHT inh – inhibitors of human choline transporter CHT. High affinity choline transporter 1 (Homo sapiens), Q9GZV3. CHT-expressing cells, membrane potential dye, choline response; stronger effect = lower value. B-score at 10 µM. 310,000 compounds, 0.86% hits. AID 488975, 2010;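 active = B-score over 3 SD under the library average, and starting fluorescence ratio not unusually high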;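 also: choline stimulus applied at its EC90 after an EC20 pre-addition; B-score computed on integrated fluorescence ratio after choline addition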
Rce1 inh – yeast Rce1p protease inhibitors, primary screen, biochemical, fluorescence, cell-free homogeneous. 290,000 compounds, 0.27% hits. calls only. yeast membranes, quenched prenylated peptide cleavage fluorescence;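 active = fall in fluorescence gain of 50% or more versus controls, with final raw signal at or below 3038400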
CHT allo act – CHT positive allosteric modulators, primary screen, cell-based, membrane potential dye, choline EC20. CHT-expressing cells; stronger effect = higher value; LV-AA mutant CHT in HEK293 cells. 310,000 compounds, 0.49% hits. B-score at 10 µM;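 active = initial fluorescence not abnormally high and integrated response B-score, plate-corrected, over 3 SD above library mean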
Kir21 block – inhibitors of mouse Kir2.1 inward-rectifier potassium channel; HEK293-Kir2.1, FluxOR thallium flux fluorescence; stronger effect = lower value; B-score at 10 µM; 310,000 compounds, 0.85% hits; AID 1672, 2009;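 active = fluorescence ratio B-score at or below minus 3 SD of library scores, with starting-brightness B-score within 2 SD, cut at about -4.2 in these data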;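 also: channel flux triggered by added potassium and thallium sulfate stimulus; B-score of peak minus minimum fluorescence over baseline after thallium stimulus; more negative B-score means stronger Kir2.1 block with less thallium influx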
Target sequence (P35561 whole entry, looked up): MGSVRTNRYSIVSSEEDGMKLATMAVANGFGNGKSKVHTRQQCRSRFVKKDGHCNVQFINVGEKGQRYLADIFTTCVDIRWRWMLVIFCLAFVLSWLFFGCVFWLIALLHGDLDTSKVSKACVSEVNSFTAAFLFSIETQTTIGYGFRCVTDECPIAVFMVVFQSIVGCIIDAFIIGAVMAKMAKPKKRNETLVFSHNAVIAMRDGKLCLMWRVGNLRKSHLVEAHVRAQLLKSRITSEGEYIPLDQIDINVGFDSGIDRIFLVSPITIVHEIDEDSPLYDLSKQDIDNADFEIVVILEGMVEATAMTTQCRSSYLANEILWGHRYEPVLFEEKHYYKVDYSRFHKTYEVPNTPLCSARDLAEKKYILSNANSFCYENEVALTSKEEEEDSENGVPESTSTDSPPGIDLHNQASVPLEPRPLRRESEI
ANO1 activ – TMEM16A chloride channel activators or potentiators, primary screen, cell-based, HTS. Anoctamin-1 (Mus musculus), Q8BHY3. HEK293 TMEM16A/YFP-H148Q/I152L, iodide quench fluorescence; stronger effect = lower value. AID 623877, 2012. B-score at 10 µM. 340,000 compounds, 0.3% hits;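 active = fluorescence-ratio B-score plate-corrected deviation score at least 3 library SD below zero, with starting fluorescence score within 5 deviations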;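 also: channel opened by trigger with iodide after compound preincubation; score built on the fluorescence ratio of max minus min over baseline; more negative score means more quench and so TMEM16A activation or potentiation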
ANO1 block – TMEM16A chloride channel inhibitors, primary screen, cell-based, HTS | HEK293 TMEM16A/YFP iodide influx fluorescence, ionomycin | normalized B-score (activity score, 25-100; higher = stronger inhibition) at 10 µM | 310,000 compounds, 1.2% hits | AID 588511, 2011;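 active = ratio plate-corrected score three or more library SD toward inhibition, starting fluorescence score within five deviations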;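 also: score derived from kinetic fluorescence span divided by baseline fluorescence per well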
Hits are given with their value; - = inactive; . = no result given; + = active, no number.

SMILES | CHT inh | Rce1 inh | CHT allo act | Kir21 block | ANO1 activ | ANO1 block
CC1=C/C(=N\OS(=O)(=O)c2ccccc2)C(C(C)C)=CC1=O | - | . | - | . | -5 | -
COc1ccc(C(OCC(O)CN(C)C2CCCCC2)c2ccc(OC)cc2)cc1 (stereo not drawn) | - | - | - | - | - | -
Clc1c(CSc2nc3ccccc3o2)nc2ccccn12 | - | - | - | - | -21 | -
COC(=O)c1scc(C)c1NC(=O)Nc1ccccc1 | - | - | - | - | - | 25
Cc1cc(C)cc(NC(=O)C(=O)NCC2CCCN2S(=O)(=O)c2cccs2)c1 (stereo not drawn) | - | - | - | - | - | -
O=C(Cc1ccc(Br)cc1)Nc1ccccc1Sc1ccccc1 | - | . | - | - | - | -
CC(=O)/C(=N/Nc1ccccc1Cl)Sc1nnc(C(O)c2ccccc2)n1-c1ccccc1 (stereo not drawn) | - | - | - | - | - | -
CN(C)c1ncc(S(=O)(=O)c2ccc(Cl)cc2)c(-c2ccccc2)n1 | - | - | - | - | - | -
O=S(=O)(c1cnc(Cl)c(Cl)c1)N1CCCc2ccccc21 | - | - | - | -4.57 | - | -
CCCSc1nnc(NC(=O)Nc2ccc(F)cc2)s1 | - | - | - | - | - | 100
C=CCCC(=O)N1CCCC(Cc2cccc(Cl)c2)(C(=O)OCC)C1 (stereo not drawn) | - | - | - | - | - | -
CCCCCCCSc1nnc(-c2ccccc2N)c(=O)[nH]1 | - | . | - | - | - | -
Cn1c(=O)c(C(=O)NCCO)c(O)c2ccccc21 | - | + | - | - | - | -
O=C(COC(=O)c1cccc(S(=O)(=O)N2CCN(c3ccccc3)CC2)c1)NCC1CCCO1 (stereo not drawn) | - | - | - | - | - | -
COc1ccccc1CNC(=O)c1cc(C)nc2ccccc12 | - | - | - | - | - | -
CC(C)N1CCC2(CC1)N=C(c1ccc3c(c1)OCO3)CC(c1cc(Cl)ccc1O)N2 (stereo not drawn) | -6.9 | - | - | - | - | -
COc1ccc(-c2cc3nc4ccccc4n3c(N)c2C#N)cc1 | - | - | - | - | - | -
CN(C)CCCNc1nc2sc3c(c2c(=O)n1CCc1ccccc1)CCCCC3 | - | - | - | -5.4 | - | -
CCc1cc(/C(Cc2cscn2)=N\O)c(O)cc1O | - | - | - | - | - | -
O=C(Cc1ccc(F)cc1)Nc1ccccc1Sc1ccccc1 | - | - | - | -6.3 | - | -
Clc1ccc(CN2CCN(c3ncnc4scc(-c5cccs5)c34)CC2)cc1 | - | - | - | - | - | 25
CCCN1CCc2c(sc(NC(=S)NC(=O)c3ccccc3)c2C#N)C1 | - | . | - | - | -5.4 | -
CCOC(=O)/C(=C/c1ccc(OC(=O)c2ccccc2)cc1)C(C)=O | - | - | - | -9.4 | - | -
CC(=O)NCCC(=O)Nc1cc(S(=O)(=O)N2CCOCC2)ccc1N1CCCC1 | - | - | - | - | - | -
CC(=O)C1=C(O)C(=O)N(c2ccc(Br)cc2)C1c1ccc(Br)cc1 (stereo not drawn) | - | - | - | - | - | -
SMILES | CHT inh | Rce1 inh | CHT allo act | Kir21 block | ANO1 activ | ANO1 block
COc1ccc(S(=O)(=O)N(CC(=O)NCc2ccncc2)c2cc(C)cc(C)c2)cc1OC | - | - | - | - | - | -
Cc1cccc(CSc2nnc([C@@H]3CCCN3C(=O)OC(C)(C)C)o2)c1 | - | - | - | -6 | - | -
CCCN(CCC)C(=O)CCS(=O)(=O)c1cccc2nsnc12 | - | - | - | -4.5 | - | -
COCc1nnc(NC(=O)C2CC(=O)N(C3CCCC3)C2)s1 (stereo not drawn) | - | - | - | - | - | -
CCOC(=O)c1cc(-c2ccc(F)cc2)n(CCC(=O)NC2CCN(Cc3ccccc3)CC2)c1C | - | - | - | -4.6 | - | -
CC1(C)CC(=O)C(C2C3=C(CC(C)(C)CC3=O)Oc3c(Br)cc(Br)cc32)=C(O)C1 (stereo not drawn) | - | - | - | - | - | 25
CC(C)Sc1nc(C(F)(F)F)cc(=O)n1-c1ccccc1 | - | - | - | -4.4 | - | -
CC1c2ccsc2CCN1S(=O)(=O)c1ccccc1 (stereo not drawn) | - | - | - | -6.85 | - | -
CSC1=C(C#N)C(CC(C)C)C2=C(CCCC2=O)N1 (stereo not drawn) | - | - | - | - | - | -
CCCNC(=O)c1ccc(N2CCC3(CC2)CC(c2ccccc2)=NO3)c([N+](=O)[O-])c1 | - | - | - | - | - | -
COc1cc(OC)c(NS(=O)(=O)c2cccc(C(=O)OCC(=O)NCC3CCCO3)c2)cc1Cl (stereo not drawn) | - | - | - | - | -7.8 | -
O=[N+]([O-])c1ccc(NC(=S)NCCc2ccc(F)cc2)cc1 | - | - | - | -5.25 | -4.87 | 100
CC1CN2C(c3ccc(Cl)cc3)=CSC2=N1 (stereo not drawn) | - | - | - | - | - | -
COc1ccc(S(=O)(=O)n2c(C)nc3ccccc32)cc1C | - | - | - | - | - | -
COc1cc(NS(=O)(=O)c2cc3[nH]c(=O)c(=O)[nH]c3cc2C)cc(OC)c1OC | - | - | - | - | - | -
Cc1ccc(CC(NC(=O)C2CCCCC2)C(=O)O)cc1 (stereo not drawn) | . | . | . | . | - | .
COCCNCCCCOc1ccccc1-c1ccccc1 | - | - | - | -6.3 | - | -
CCOc1ccccc1N(CC(=O)N1CCOCC1)S(=O)(=O)c1ccc(SC)cc1 | . | - | . | - | -9.79 | .
Cc1cnc(C(=O)OC(C)C(=O)Nc2ccccc2-c2ccccc2)cn1 (stereo not drawn) | - | - | - | - | - | -
O=[N+]([O-])c1cc(F)c(N2CCCCC2)cc1N1CCOCC1 | - | - | - | - | - | -
Fc1ccc(CNC(=S)NCc2cccc(Cl)c2)cc1 | - | - | - | -4.37 | - | -
O=[N+]([O-])c1cccc(NC(=S)NCCc2ccccc2)c1 | - | - | - | - | - | 100
COc1ccc(OC)c(NC(=O)C(CC(=O)O)Cc2ccc(Cl)cc2)c1 (stereo not drawn) | - | - | - | - | - | -
Cc1ccc(C(=O)N/C(=C\c2ccc(-c3ccc(Cl)cc3)o2)C(=O)NCCCN(C)C)cc1 | - | - | - | -5.3 | - | -
O=[N+]([O-])/C(Cl)=C(/NCCO)C(Cl)=C(Cl)Cl | . | . | . | . | - | .
O=[N+]([O-])c1cc(C(F)(F)F)cc([N+](=O)[O-])c1NCCNC(=S)Nc1ccc(Cl)c(Cl)c1 | - | - | - | - | - | 100
NNC(=O)c1cc2c(N3CCC(Cc4ccccc4)CC3)ncnc2s1 | - | - | - | - | - | 100
